# Results taken from the supplement of paper PMC6555819.
# Key:
# Experiment in all cases: PBM binding z-score (relative to random genomic background probes); higher = stronger binding; sequences stand for … in GC…GCGATTGACAGCGTAGAATGAAGG
# [1] = tested on: PPARg:RXRa DBDmut IVT, anti-RXR (DBD mutation: RXRa K156A/R161A, NR concentration 270 nM, RXRa partner concentration 90 nM)
# Summary of the method: (§1)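 Each nuclear receptor dimer, without ligand, was incubated for 1 h on custom Agilent 4×180K protein-binding microarrays. Binding was detected with antibodies against each partner (one per run), and scanned fluorescence was regression-normalized. The binding z-scores are referenced to random human genomic background probes.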
# [2] = tested on: PPARg:RXRa IVT, anti-PPARg (NR concentration 270 nM, RXRa partner concentration 90 nM)
# Summary of the method: as §1
# [3] = tested on: PPARg DBDmut:RXRa IVT, anti-PPARg (DBD mutation: PPARg1 K132A/R137A, NR concentration 270 nM, RXRa partner concentration 90 nM)
# Summary of the method: as §1
# [4] = tested on: PPARg DBDmut IVT, anti-PPARg (DBD mutation: PPARg1 K132A/R137A, NR concentration 270 nM)
# Summary of the method: as §1
# [5] = tested on: PPARg homodimer (NR concentration 180 nM)
# Summary of the method: as §1
# [6] = tested on: PXR:RXRa (NR concentration 270 nM, RXRa partner concentration 90 nM)
# Summary of the method: as §1
# [7] = tested on: PXR homodimer (NR concentration 270 nM)
# Summary of the method: as §1
# [8] = tested on: RARa:RXR (NR concentration 270 nM, RXRa partner concentration 90 nM)
# Summary of the method: as §1
# [9] = tested on: RARa homodimer (NR concentration 270 nM)
# Summary of the method: as §1
# [10] = tested on: RARb:RXRa (NR concentration 270 nM, RXRa partner concentration 90 nM)
# Summary of the method: as §1
# [11] = tested on: RARb homodimer (NR concentration 270 nM)
# Summary of the method: as §1
# [12] = tested on: RARg:RXRa (NR concentration 270 nM, RXRa partner concentration 90 nM)
# Summary of the method: as §1
# [13] = tested on: RARg homodimer (NR concentration 270 nM)
# Summary of the method: as §1
# [14] = tested on: RXRa DBDmut IVT, anti-RXR (DBD mutation: RXRa K156A/R161A, NR concentration 90 nM)
# Summary of the method: as §1
# [15] = tested on: RXRa homodimer (NR concentration 180 nM)
# Summary of the method: as §1
# [16] = tested on: THRa:RXRa (NR concentration 90 nM, RXRa partner concentration 90 nM)
# Summary of the method: as §1
# [17] = tested on: THRa homodimer (NR concentration 90 nM)
# Summary of the method: as §1
# [18] = tested on: VDR:RXRa (NR concentration 270 nM, RXRa partner concentration 90 nM)
# Summary of the method: as §1
# [19] = tested on: VDR homodimer (NR concentration 270 nM)
# Summary of the method: as §1
Sequence,PBM binding z-score [1],PBM binding z-score [2],PBM binding z-score [3],PBM binding z-score [4],PBM binding z-score [5],PBM binding z-score [6],PBM binding z-score [7],PBM binding z-score [8],PBM binding z-score [9],PBM binding z-score [10],PBM binding z-score [11],PBM binding z-score [12],PBM binding z-score [13],PBM binding z-score [14],PBM binding z-score [15],PBM binding z-score [16],PBM binding z-score [17],PBM binding z-score [18],PBM binding z-score [19]
AATCAAAGTTCACTAGGTAACGTAAGATTCAGCT,2.41,4.17,1.22,1.64,2.31,3.75,2,2.5,1.15,4.72,3.41,4.44,4.91,4.32,3.38,2.02,0.0511,3.91,3.46
CATCCAGGGTCAGCTAGGCCAGAGTAGGGACGGC,0.695,2.52,0.576,0.124,1.54,2.31,-0.182,3.25,0.407,4.03,3.29,4.74,4.96,1.35,4.41,3.18,1.34,3.97,1.51
ATATGAAGGTTAGCTGGGGTCATTCAGACTAGGC,1.16,2.19,0.859,1.21,2.53,6.56,5,5.87,1.42,3.55,4.37,4.69,3.82,1.97,6.06,5.24,3.38,6.61,5.65
CAAACTAGGTCGAGAGGTCAAAGTCCGCTTCCCG,5.89,6.2,0.871,-0.159,2.68,5.25,1.9,5.44,1.21,4.24,4.73,5.98,5.09,2.17,6.17,3.62,1.8,5.01,3.99
TAGCCTAGGTCCTGGGCCAGTATACCACGCGAAC,-1.56,-0.0166,-0.0149,-1.32,-1.29,-0.91,-0.893,-0.567,-1.37,-0.156,-0.386,-0.497,-0.364,-1.66,-0.311,-0.414,-0.714,-0.679,-0.78
CCTACTGGGCCATCAGGTCTTTGATATCAACGTT,4.27,4.11,-0.465,-0.285,0.396,-0.399,-0.181,-0.151,-0.266,0.423,0.24,-0.0925,-0.00289,-0.126,-0.274,0.487,0.437,-0.244,-0.123
AAATGTAGGTTACATCCGGGTCATTCAGGCTATG,8.29,8.08,3.52,2.02,2.68,3.79,2.33,3.75,1.1,2.28,2.82,3.7,2,1.3,3.08,3.67,2.22,4.17,3.16
ATCTCTAGGTAAAGATAGTTCCGTGAATGCAAAT,1.2,1.52,1.55,0.949,0.486,-0.0332,0.339,0.23,0.96,-0.0284,-0.314,-0.154,0.427,-0.0164,0.0158,0.316,0.233,-0.0941,0.309
TCTTGTAGATCAAAGGTTAAAAAAGCCGAAGCCT,2.16,3.58,0.744,0.625,1.22,2.17,0.0944,3.21,0.327,1.69,1.22,1.79,0.557,0.941,3.35,1.44,-0.334,1.64,0.177
ATCTCTGGGTAACCAAGTTCAGTGAATGCCGAAC,3.23,2.59,0.324,1.24,0.00227,2.4,1.35,0.719,-0.0126,1.24,1.28,0.665,0.596,0.665,0.412,1.46,0.335,4.32,2.64
TCTTGCAGATCAACAGGAGGTTAAGAAAGATCGA,0.996,0.188,0.472,0.407,-0.378,0.713,-0.172,0.812,-0.193,0.489,0.407,0.798,0.138,0.162,0.749,0.859,-0.241,0.489,-0.1
TCATATTGGTAATACAGGTGAAAGTCGGCATCTA,2.7,1.89,0.751,1.85,1.69,0.947,0.763,1.09,1.43,0.496,0.667,0.388,0.332,1.69,0.917,0.669,0.437,1.12,0.279
CTAGAAAGGTCGGTTGAGGTGAGTATACGGATAA,0.237,1.18,0.0511,0.00122,1.34,3.37,0.245,2.6,0.889,3.03,2.53,2.76,2.97,1.01,2.5,4.81,1.71,2.4,1.05
CCTGCTAGCTCAATGGTCAGCTAAAGCAGCTCGC,-0.172,-0.705,-1.42,-1.42,-0.534,-0.568,-0.761,-0.44,-0.89,0.0479,0.464,-0.547,-0.75,0.0586,-0.756,-0.535,-0.555,-0.686,-0.94
AGAACGGGGGCACGCTGAGTTGATAGCAGAGTAG,4.63,6.15,9.13,9.69,2.35,3.72,1.03,2.98,0.451,3.1,1.94,3.62,3.2,2.78,2.94,2.9,0.833,4.23,3.45
TCTCGGAGGACGCGAAAGGTCAGAGCTCGACATC,0.887,0.996,1.57,0.428,2.2,3.7,0.0066,4.09,0.692,3.89,4.26,4.31,4.12,0.446,4.2,3.01,0.235,,0.581
GCTAGTTGGGCAGTAAAAGGTCACACACCGGTCG,0.484,2.09,-0.128,-0.41,4.82,5.1,1.13,6.26,2.32,4.16,5.15,5.03,4.7,0.364,5.38,3.49,1.62,,1.66
